Assay [1] can be described thus: NCI Yeast Anticancer Drug Screen. Data for the rad50 strain (AID 155).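 Further: 0% = growth of vehicle-only cultures of the same strain.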 Particulars: S. cerevisiae rad50 strain growth inhibition, stronger effect = higher value. The method in brief:
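Compounds were tested on a yeast strain with an engineered DNA damage repair alteration; the reported value is growth inhibition normalised to vehicle treatment.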

Assay [2] in a line: NCI Yeast Anticancer Drug Screen. Data for the mec2-1 strain (AID 157). Particulars: S. cerevisiae mec2-1 strain, stronger effect = higher value. The method in brief: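 Yeast mec2-1 mutant treated with compound. Readout: growth inhibition vs vehicle controls.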
The nature of assay [3]: NCI Yeast Anticancer Drug Screen. Data for the sgs1 mgt1 strain (AID 161).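 Further: 0% = growth of cultures given vehicle only.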 The settings on record: S. cerevisiae sgs1 mgt1 strain, stronger effect = higher value. The method in brief:
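Genetically altered yeast, compound exposure, growth inhibition relative to vehicle.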

Assay [4] in a line: NCI Yeast Anticancer Drug Screen. Data for the cln2 rad14 strain (AID 165).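 Further: 0% = growth equal to vehicle treated cultures.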 The settings on record: S. cerevisiae cln2 rad14 strain, stronger effect = higher value. The method in brief:
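cln2 rad14 yeast strain; compound exposure; growth inhibition read vs vehicle controls.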

Assay [5] can be described thus: NCI Yeast Anticancer Drug Screen. Data for the bub3 strain (AID 167). The settings on record: S. cerevisiae bub3 mutant strain, stronger effect = higher value. In outline:
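Growth of a checkpoint-deficient yeast mutant is measured after compound exposure. Values represent inhibition relative to vehicle.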

The nature of assay [6]: NCI Yeast Anticancer Drug Screen. Data for the mlh1 rad18 strain (AID 175). The settings on record: S. cerevisiae mlh1 rad18 strain growth inhibition, stronger effect = higher value. In outline: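 Yeast w/ defined DNA-repair lesions; compound exposure; growth vs vehicle controls → % inhibition.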
[7] abbreviates: at 5.0 µM (retest, dose inferred, filed as 0.5).
The mark [8] stands for this setting: at 50.0 µM (retest, dose inferred, filed as 5.0).

Values joined by “and” are separate entries in the source; they are usually repeats but may differ in a detail not shown here. Equal values may be shown once. The panel holds about 79,000 compounds, 15% with a hit somewhere; the sample as a whole holds those more often. The source holds several records for some structures; these can differ, active in one and inactive in another. Active and inactive are the calls of the source. No stated cut-off is given here; in the data, active means growth inhibition above about 70%; inactive means the rest.

Turning to `CCSC1=C(C)C(=O)c2ccccc2C1=O`, the growth inhibition in assay [1] (setting [7]) is 35% (inactive); in assay [1] (setting [8]) it was 99% (active); in assay [1] (at 50.0 µM), 70.1% (active); in assay [2] (setting [7]), 32% (inactive); in assay [2] (setting [8]), 99% (active); in assay [2] (at 50.0 µM), 50.1% (inactive). Also, the growth inhibition in assay [3] (setting [7]) was 7% (inactive); in assay [3] (setting [8]), 26% (inactive); in assay [3] (at 50.0 µM), 74.2% (active); in assay [4] (setting [7]) it was 44% (inactive); in assay [4] (setting [8]), 34% (inactive); in assay [4] (at 50.0 µM), 41.9% (inactive). In addition, the growth inhibition in assay [5] (setting [7]) was -6% (inactive); in assay [5] (setting [8]), 36% (inactive); in assay [5] (at 50.0 µM) it was 77.2% (active); in assay [6] (setting [7]), 11% (inactive); in assay [6] (setting [8]), 62% (inactive); in assay [6] (at 50.0 µM), 55% (inactive).
On to `CC(=O)Nc1nc(N)c2ncn(C3OC(C(O)CO)C(O)C3O)c2n1` (stereo unspecified), for which the growth inhibition in assay [1] (setting [7]) is 0% (inactive); in assay [1] (setting [8]) it was 1% (inactive); in assay [1] (at 50.0 µM) it was 1.75% (inactive) and -3.5% (inactive); in assay [2] (setting [7]) it was 0% (inactive); in assay [2] (setting [8]) it was 1% (inactive); in assay [2] (at 50.0 µM) it was 0.35% (inactive) and -7.5% (inactive). Further, the growth inhibition in assay [3] (setting [7]) is -3% (inactive); in assay [3] (setting [8]) it was -1% (inactive); in assay [3] (at 50.0 µM), 3% (inactive) and 1.8% (inactive); in assay [4] (setting [7]), 1% (inactive); in assay [4] (setting [8]) it was 0% (inactive); in assay [4] (at 50.0 µM), 53.5% (inactive) and -80% (inactive). In addition, the growth inhibition in assay [5] (setting [7]) was 1% (inactive); in assay [5] (setting [8]), 0% (inactive); in assay [5] (at 50.0 µM) it was -10.2% (inactive) and 10.1% (inactive); in assay [6] (setting [7]), -1% (inactive); in assay [6] (setting [8]), 3% (inactive); in assay [6] (at 50.0 µM), 18.9% (inactive) and -12.4% (inactive).
With `CCCCCCCCCCSC(=N)N`, the growth inhibition was -141% (inactive) and 19% (inactive) in assay [1] (setting [7]); 82% (active) and 91% (active) in assay [1] (setting [8]); 52.9% (inactive) and 95.7% (active) in assay [1] (at 50.0 µM); -48% (inactive) and -3% (inactive) in assay [2] (setting [7]); 71% (active) and 86% (active) in assay [2] (setting [8]); 49.8% (inactive) and 89.2% (active) in assay [2] (at 50.0 µM). Also, the growth inhibition in assay [3] (setting [7]) was -54% (inactive) and 22% (inactive); in assay [3] (setting [8]), 90% (active) and 95% (active); in assay [3] (at 50.0 µM), 52.5% (inactive) and 96.5% (active); in assay [4] (setting [7]) it was -50% (inactive) and 8% (inactive); in assay [4] (setting [8]), 49% (inactive) and 62% (inactive); in assay [4] (at 50.0 µM), 57.5% (inactive) and 57.2% (inactive). Also, the growth inhibition in assay [5] (setting [7]) is -47% (inactive) and 22% (inactive); in assay [5] (setting [8]), 84% (active) and 92% (active); in assay [5] (at 50.0 µM), 52.5% (inactive) and 94.3% (active); in assay [6] (setting [7]), -134% (inactive) and 1% (inactive); in assay [6] (setting [8]) it was 79% (active) and 90% (active); in assay [6] (at 50.0 µM), 52% (inactive) and 92.1% (active).
Turning to `c1ccc([P+](CCCCCCCC[P+](c2ccccc2)(c2ccccc2)c2ccccc2)(c2ccccc2)c2ccccc2)cc1`, the growth inhibition in assay [1] (setting [7]) was 40% (inactive); in assay [1] (setting [8]), 98% (active); in assay [1] (at 50.0 µM) it was 88.5% (active); in assay [2] (setting [7]) it was 39% (inactive); in assay [2] (setting [8]), 99% (active); in assay [2] (at 50.0 µM), 92% (active). The growth inhibition in assay [3] (setting [7]) was 46% (inactive); in assay [3] (setting [8]), 98% (active); in assay [3] (at 50.0 µM) it was 90.9% (active); in assay [4] (setting [7]), 30% (inactive); in assay [4] (setting [8]), 95% (active); in assay [4] (at 50.0 µM) it was 87.7% (active). The growth inhibition was 46% (inactive) in assay [5] (setting [7]); 98% (active) in assay [5] (setting [8]); 91.1% (active) in assay [5] (at 50.0 µM); 73% (active) in assay [6] (setting [7]); 97% (active) in assay [6] (setting [8]); 89.8% (active) in assay [6] (at 50.0 µM).
Take `CN(C)CCC(=O)c1cccc([N+](=O)[O-])c1`: the growth inhibition in assay [1] (setting [7]) is 10% (inactive); in assay [1] (setting [8]) it was 85% (active); in assay [1] (at 50.0 µM), 39.3% (inactive) and 83.9% (active); in assay [2] (setting [7]), 13% (inactive); in assay [2] (setting [8]), 87% (active); in assay [2] (at 50.0 µM), 4.1% (inactive) and 88.5% (active). Also, the growth inhibition was 12% (inactive) in assay [3] (setting [7]); 89% (active) in assay [3] (setting [8]); 11.4% (inactive) and 96% (active) in assay [3] (at 50.0 µM); 7% (inactive) in assay [4] (setting [7]); 71% (active) in assay [4] (setting [8]); 31.4% (inactive) and 34.9% (inactive) in assay [4] (at 50.0 µM). Further, the growth inhibition was 2% (inactive) in assay [5] (setting [7]); 92% (active) in assay [5] (setting [8]); 14.5% (inactive) and 90.2% (active) in assay [5] (at 50.0 µM); 11% (inactive) in assay [6] (setting [7]); 96% (active) in assay [6] (setting [8]); 33.4% (inactive) and 96.8% (active) in assay [6] (at 50.0 µM).
For `COc1ccc(NC(=O)C(=O)NO)c(OC)c1`, the growth inhibition in assay [1] (setting [7]) was 19% (inactive); in assay [1] (setting [8]), 94% (active); in assay [1] (at 50.0 µM), 90.8% (active); in assay [2] (setting [7]), -2% (inactive); in assay [2] (setting [8]), 96% (active); in assay [2] (at 50.0 µM), 91.1% (active). The growth inhibition in assay [3] (setting [7]) is 9% (inactive); in assay [3] (setting [8]), 94% (active); in assay [3] (at 50.0 µM) it was 91% (active); in assay [4] (setting [7]), -10% (inactive); in assay [4] (setting [8]) it was 94% (active); in assay [4] (at 50.0 µM), 87.9% (active). For the same compound, the growth inhibition in assay [5] (setting [7]) was 4% (inactive); in assay [5] (setting [8]), 93% (active); in assay [5] (at 50.0 µM), 91.2% (active); in assay [6] (setting [7]), -28% (inactive); in assay [6] (setting [8]), 95% (active); in assay [6] (at 50.0 µM), 87.9% (active).
Consider `O=C(CNCc1ccccc1)Oc1c(Cl)c(Cl)c(Cl)c(Cl)c1Cl`, for which the growth inhibition was 3% (inactive) in assay [1] (setting [7]); 32% (inactive) in assay [1] (setting [8]); 72.5% (active) in assay [1] (at 50.0 µM); 22% (inactive) in assay [2] (setting [7]); 43% (inactive) in assay [2] (setting [8]); 62.5% (inactive) in assay [2] (at 50.0 µM). The growth inhibition in assay [3] (setting [7]) is -13% (inactive); in assay [3] (setting [8]), 55% (inactive); in assay [3] (at 50.0 µM), 85.2% (active); in assay [4] (setting [7]), -5% (inactive); in assay [4] (setting [8]) it was 11% (inactive); in assay [4] (at 50.0 µM) it was 51.4% (inactive). In addition, the growth inhibition in assay [5] (setting [7]) was -4% (inactive); in assay [5] (setting [8]), 31% (inactive); in assay [5] (at 50.0 µM) it was 20% (inactive); in assay [6] (setting [7]) it was 29% (inactive); in assay [6] (setting [8]), 73% (active); in assay [6] (at 50.0 µM) it was 64.7% (inactive).

The record behind these values is PubChem BioAssay (NCI).
